# Test results: PubChem BioAssay (NCATS)
# Records with an inconclusive call do not appear. Calls of active or inactive are those of the source. Calls come from the whole dose curve; as a rule, active = well fitted curve in the direction sought with a large enough effect; inconclusive = small, poorly fitted or top-dose-only effect, or another doubt; inactive = no such curve, though single readings can be large; an effect the other way counts as inactive or inconclusive.
# Test: Primary qHTS for inhibitors of nuclear receptor binding SET domain protein 2 (NSD2) in an isogenic RCH-ACV NSD2 p.E1099K mutant (9B) (AID 1645876)
# Conditions: RCH-ACV NSD2 E1099K (9B) viability, CellTiter-Glo, 72 h; series mostly up to 44.9 µM
# Note: nearly all actives have a fitted effect of over 70% in size.
# Potency is the fitted concentration of half-maximal effect.
row,Structure (SMILES),Potency
1,c1cc2c(cc1C1OC[C@@H]3C(c4ccc5c(c4)OCO5)OC[C@H]13)OCO2 (stereo partly specified),inactive
2,COC[C@@H]1OC(=O)c2coc3c2[C@]1(C)C1=C(C3=O)[C@H]2CC[C@H](O)[C@@]2(C)C[C@@H]1OC(C)=O,820 nM (active)
3,COC(=O)[C@]12CCC(C)(C)C[C@@H]1[C@@H]1C(=O)C=C3[C@]4(C)C=C(C#N)C(=O)C(C)(C)[C@@H]4CC[C@@]3(C)[C@]1(C)CC2,461 nM (active)

# Test: Primary qHTS for inhibitors of nuclear receptor binding SET domain protein 2 (NSD2) in an RCH-ACV wild type WT cells (2C) (AID 1645877)
# Conditions: RCH-ACV (leukaemia line) NSD2 WT (2C) viability, CellTiter-Glo, 72 h; series mostly up to 44.9 µM
row,Structure (SMILES),Potency
1,c1cc2c(cc1C1OC[C@@H]3C(c4ccc5c(c4)OCO5)OC[C@H]13)OCO2 (stereo partly specified),inactive
2,COC[C@@H]1OC(=O)c2coc3c2[C@]1(C)C1=C(C3=O)[C@H]2CC[C@H](O)[C@@]2(C)C[C@@H]1OC(C)=O,651 nM (active)
3,COC(=O)[C@]12CCC(C)(C)C[C@@H]1[C@@H]1C(=O)C=C3[C@]4(C)C=C(C#N)C(=O)C(C)(C)[C@@H]4CC[C@@]3(C)[C@]1(C)CC2,326 nM (active)
